Source: PubChem BioAssay AID720488 (Milwaukee Institute for Drug Discovery, 2013)
Out of some 16,000 compounds screened, about 960 (6%) were called active. The list comes from a sample in which actives are over-represented; it also holds similar structures and randomly drawn compounds. Unmarked numbers belong to inactive results.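 The calls were made as follows: active = compound fluorescence over control fluorescence at most 0.8, a quencher, or at least a set upper limit, an enhancer; inactive = ratio between 0.8 and the set upper limit.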

Assay: fluorescence interference in NS3h DNA assay – biochemical, ChemBridge library, Cy5 readout, artefact control for HCV NS3 helicase inhibitor project (AID 720488)
Settings: Cy5-dT15 DNA with NS3h, at 100 µM, actives lie on both sides, signal over control mean, under 1 quenches

SMILES	fluorescence interference ratio
Oc1cccc(Nc2nc(-c3ccc(Br)cc3)cs2)c1	0.941
COc1cc(NC(=O)c2ccc(Br)cc2)cc([N+](=O)[O-])c1	0.953
COc1ccc(C(=O)Nc2nc3ccc(C)cc3s2)cc1Br	1.23 (active)
CCOC(=O)C1=C(C)N=c2s/c(=C/c3ccc(C(=O)OC)cc3)c(=O)n2C1c1ccc(OC(C)=O)cc1 (stereo not given)	1.07
COc1ccc(N=Cc2sccc2C)c([N+](=O)[O-])c1	1.02
Cc1ccc(/C=C/C(=O)Nc2cccc([N+](=O)[O-])c2)o1	0.895
CC(C)(C)NC(=O)CN(c1cccc(C(F)(F)F)c1)S(C)(=O)=O	1.05
COc1ccc(CCNc2cc(N3CCOCC3)ccc2[N+](=O)[O-])cc1OC	0.856
O=C(CN1C(=O)c2ccc([N+](=O)[O-])cc2C1=O)Nc1cc(Cl)ccc1C(=O)O	0.984
O=C(NCCN1CCN(S(=O)(=O)c2ccccc2)CC1)C(=O)Nc1ccc(Br)cc1	1.01
CC(C)(C)N1C(=O)NC(=O)C(=Cc2cccs2)C1=O	1.01
CC1=C(C(=O)OC(C)C)C(c2ccc(Cl)c(Cl)c2)N2C(=O)CCSC2=N1 (stereo not given)	0.92
COC(=O)c1ccc(COc2ccc3c4c(c(=O)oc3c2)CCC4)cc1	0.926
COc1ccccc1/C=C1\SC(=S)N(CC(C)C)C1=O	0.946
CCCCOC(=O)CCN1C(=O)/C(=C/c2ccc3c(c2)OCO3)SC1=S	0.998
CCc1ccccc1NC(=O)/C(=C/c1ccccc1)c1ccccc1	0.606 (active)
COc1ccc(/C=C2\C(=O)NC(=S)N(c3ccc(Br)cc3)C2=O)cc1	1.05
O=C(CCN1C(=O)/C(=C/c2ccccc2)SC1=S)Nc1cccc(Cl)c1	1.04
COc1cc(CN2CCN(Cc3cccc(F)c3)CC2)cc(OC)c1OC	1.09
O=C(/C=N/O)NCCCNCc1ccccc1	1.03
COc1ccc(OC)c(S(=O)(=O)N2CCC(Cc3ccccc3)CC2)c1	0.968
CC(=O)c1cccc(NC(=O)c2ccc(N(Cc3ccc(Cl)cc3)S(C)(=O)=O)cc2)c1	0.635 (active)
CCN(CC)c1ccc(NC(=O)/C(=C\c2ccccc2)NC(C)=O)cc1	1.28 (active)
COc1ccc(NC(=O)C(=O)NCc2ccccn2)c(OC)c1	1.03
O=C(NCc1cccs1)c1cc2n(n1)C(C(F)(F)F)CC(c1ccc(Cl)c(Cl)c1)N2 (stereo not given)	1.05
CCNC(=O)NC1C(NC(=O)NCC)N(C)C(=O)N1C (stereo not given)	0.995
O=C(Nc1ccc(OC(F)(F)F)cc1)c1nn2c(c1Br)NC(c1cccs1)CC2C(F)(F)F (stereo not given)	1
Cc1cccc(N=C2NC(=O)/C(=C\c3ccc([N+](=O)[O-])cc3)S2)c1C	0.748 (active)
O=C1C2C3C=CC(C3)C2C(=O)N1/N=C\c1cccc(I)c1 (stereo not given)	0.959
CCN1C(=O)/C(=C\c2ccc(OCc3ccccc3Cl)cc2)SC1=S	0.997
